Reference: PubChem BioAssay
Active and inactive are the calls of the source. Unless noted, no rule for the calls is given here.

Columns and labels:
[1] = liver-stage malaria parasite load reduction – cell-based, known kinase inhibitor set, luminescence, hepatoma host viability (AID 624392); conditions: Plasmodium liver stage in hepatoma cells, luciferase luminescence, concentration not given here; liver cell % of control: measured here: host liver cell viability; parasite % of control: stronger effect = lower value;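 also: infected cells incubated roughly two days before readout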
[2] = altered dexamethasone sensitivity, NF-kB reporter, cell-based, luciferase, IL-1B stimulus (AID 624486); conditions: IL-1B + dexamethasone, luminescence; percent of negative control (+Dex): actives lie on both sides, concentration not given here; z-score: measured here: IL-1B alone, no Dex;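 as to percent of negative control (+Dex): 100% = mean signal of vehicle control wells on the plate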
[3] = C. elegans survival during P. aeruginosa infection – whole organism (AID 651566);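 also: tested at 14 µM; sign flipped so higher z means a lower ratio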; conditions: C. elegans killed by P. aeruginosa, survival ratio
[4] = pro-inflammatory signaling induction in mouse macrophages – cell-based, murine, luminescence (AID 652131); conditions: murine macrophage pro-inflammatory reporter, stronger effect = higher value
[5] = target: Cellular tumor antigen p53 (Homo sapiens) (UniProt P04637); experiment: GFP-p53 level modulators in HPV16+ cells – imaging, known kinase inhibitor set, EGFP/DsRed ratio (AID 1053116); conditions: GFP-p53 stability, stronger effect = higher value; EGFP object count: measured here: GFP-p53 positive objects count;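 also: cells exposed to compounds for 24 h at 37 °C before reading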
Sequence of Cellular tumor antigen p53 (Homo sapiens) (P04637 whole entry, looked up): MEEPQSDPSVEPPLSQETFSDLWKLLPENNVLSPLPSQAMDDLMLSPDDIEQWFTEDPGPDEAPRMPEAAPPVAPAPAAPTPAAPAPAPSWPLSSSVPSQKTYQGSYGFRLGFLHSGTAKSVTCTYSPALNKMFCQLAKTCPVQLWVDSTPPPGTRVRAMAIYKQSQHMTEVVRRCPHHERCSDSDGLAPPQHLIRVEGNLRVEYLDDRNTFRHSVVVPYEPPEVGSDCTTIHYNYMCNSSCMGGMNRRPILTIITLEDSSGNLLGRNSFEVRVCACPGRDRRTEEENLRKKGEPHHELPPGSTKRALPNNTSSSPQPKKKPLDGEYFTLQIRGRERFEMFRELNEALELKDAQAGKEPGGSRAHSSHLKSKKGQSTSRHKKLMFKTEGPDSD

[6] = inducers of IRF3 signaling, differentiated THP-1 – cell-based, PMA-stimulated THP-1, luminescence (AID 1053176); conditions: PMA-differentiated THP-1, IRF3 reporter luminescence; stronger effect = higher value
[7] = MELAS cybrid and Rieske KO viability enhancers – cell-based, MELAS cybrids, Rieske KO mouse fibroblasts, CellTiter-Glo, primary screen (AID 1508586;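 active = mean z-score across replicates of 1.96 or higher in either the MELAS or the Rieske mutant cell line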;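 also: z relative to plate mean and SD of compound and empty wells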); conditions: low glucose
[8] = MELAS cybrid survival, CellTiter-Glo 48 h, stronger effect = higher value
[9] = Rieske KO mouse fibroblast survival, CellTiter-Glo 72 h

SMILES | liver cell % of control [1] | parasite % of control [1] | percent of negative control (+Dex) [2] | z-score [2] | z-score [3] | z-score [4] | EGFP object count [5] | EGFP/DsRed ratio [5] | fraction signal [6] | z-score [7, 8] | z-score [7, 9]
CS(=O)(=O)Nc1cccc(-c2ccc3c(NC(=O)C4CC4)n[nH]c3c2)c1 | 89.6% | 233% (inactive) | 96% (inactive) | 0.535 | 0.185 (inactive) | -0.214 (inactive) | 7 | 0.137 (inactive) | -0.0065 (inactive) | -0.446 (inactive) | -0.47
NS(=O)(=O)c1cccc(-c2cc3ccncc3cc2OCc2ccccc2)c1 | 147% | 183% (inactive) | 95% (inactive) | 0.36 | 1.48 (inactive) | -0.246 (inactive) | 3.5 | 0.215 (inactive) | -0.012 (inactive) | 2.15 (active) | 0.958
O=C1NC(=O)C(c2cccc(Cl)c2)=C1Nc1ccc(Cl)c(C(=O)O)c1 | 102% | 122% (inactive) | 96.5% (inactive) | 0.205 | -0.33 (inactive) | -0.043 (inactive) | 2.5 | 0.103 (inactive) | 0 (inactive) | -0.755 (inactive) | -0.327
O=C1Nc2ccc(C(=O)c3ccco3)cc2/C1=C/c1cc(Cl)c(O)c(Cl)c1 | 143% | 74.2% (inactive) | 91% (inactive) | 0.035 | 0.21 (inactive) | -0.774 (inactive) | 4.5 | 0.0627 (inactive) | -0.005 (inactive) | -1.39 (inactive) | -0.429
CCN(CC)S(=O)(=O)c1ccc(OC)c(Nc2ncc(-c3ccccc3)o2)c1 | 168% | 80% (inactive) | 91% (inactive) | 0.485 | -0.36 (inactive) | -0.177 (inactive) | 3 | 0.245 (inactive) | -0.012 (inactive) | -0.446 (inactive) | -0.197
Cc1cc(Cl)cc2c(N=Nc3ccc(S(N)(=O)=O)cc3)c(O)[nH]c12 | 94.4% | 139% (inactive) | 100% (inactive) | 0.945 | -0.145 (inactive) | -0.3 (inactive) | 2.5 | 0.092 (inactive) | -0.0045 (inactive) | 0.0201 (inactive) | -0.605
